Assay results published in paper PMC4336329 (PLoS ONE, 2015).
Among all 310,000 compounds or so, about 14,000 (4.5%) showed an effect of 50% or more. Effects have a minus sign here. What follows is part of a selection rich in strong results, with near analogues and random picks from the rest.

What follows are compounds tested against human ether-à-go-go-related gene (hERG) potassium channel (human, UniProt Q12809) (assay: primary screen, population patch clamp on CHO cells stably expressing hERG; higher = less effect of the substance).
Chain of human ether-à-go-go-related gene (hERG) potassium channel (Q12809 whole entry, looked up): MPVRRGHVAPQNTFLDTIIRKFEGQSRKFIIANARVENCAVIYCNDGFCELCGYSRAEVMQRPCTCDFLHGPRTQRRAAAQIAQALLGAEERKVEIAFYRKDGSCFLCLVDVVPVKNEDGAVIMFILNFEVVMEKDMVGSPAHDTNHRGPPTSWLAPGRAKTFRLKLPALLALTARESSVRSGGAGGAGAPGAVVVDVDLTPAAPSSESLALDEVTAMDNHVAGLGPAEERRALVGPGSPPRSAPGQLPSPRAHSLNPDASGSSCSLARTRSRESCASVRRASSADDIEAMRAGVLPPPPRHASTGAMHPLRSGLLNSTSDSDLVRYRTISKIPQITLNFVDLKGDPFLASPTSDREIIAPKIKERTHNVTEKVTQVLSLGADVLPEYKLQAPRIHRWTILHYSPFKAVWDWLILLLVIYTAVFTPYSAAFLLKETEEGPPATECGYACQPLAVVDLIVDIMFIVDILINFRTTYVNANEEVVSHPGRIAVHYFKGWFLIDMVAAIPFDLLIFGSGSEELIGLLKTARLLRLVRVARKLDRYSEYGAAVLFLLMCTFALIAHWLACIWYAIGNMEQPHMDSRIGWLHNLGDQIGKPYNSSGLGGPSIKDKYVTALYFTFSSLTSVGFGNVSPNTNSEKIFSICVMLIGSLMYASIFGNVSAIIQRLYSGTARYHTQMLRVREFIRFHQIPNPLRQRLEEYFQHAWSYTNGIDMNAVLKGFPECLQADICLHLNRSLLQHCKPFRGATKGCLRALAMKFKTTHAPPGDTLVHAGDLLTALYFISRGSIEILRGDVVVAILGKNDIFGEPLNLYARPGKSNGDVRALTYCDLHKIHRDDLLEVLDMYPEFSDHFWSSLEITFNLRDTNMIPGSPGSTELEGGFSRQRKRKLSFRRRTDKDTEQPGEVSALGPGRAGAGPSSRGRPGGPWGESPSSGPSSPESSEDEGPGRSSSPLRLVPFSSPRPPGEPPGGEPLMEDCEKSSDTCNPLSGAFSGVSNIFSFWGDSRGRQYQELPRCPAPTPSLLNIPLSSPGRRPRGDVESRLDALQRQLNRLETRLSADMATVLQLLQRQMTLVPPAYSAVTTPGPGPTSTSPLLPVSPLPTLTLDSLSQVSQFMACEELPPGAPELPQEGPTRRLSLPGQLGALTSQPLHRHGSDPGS
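Further: peak tail current of the secondary pulse compared with the same well before compound.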

| Compound | hERG current change (%, negative = inhibition) at 10uM [%] |
| --- | --- |
| CCC(C)C(NC(=O)CCCNC(=O)CCC(=O)OC1O[C@H]2OC3(C)CC[C@H]4[C@H](C)CCC(C1C)C24OO3)C(=O)O (some centres unmarked) | 4.12 |
| Cn1cc(CN2CCCC(CO)(Cc3cccc(Cl)c3)C2)cn1 (centres unmarked) | -17.1 |
| CCCCn1cnc2c(c(-c3ccccc3)c(-c3ccccc3)n2Cc2ccco2)c1=N | -75.1 |
| COc1ccccc1C1C2=C(CCCC2=O)N(CC(=O)O)C2=C1C(=O)CCC2 | 15.9 |
| COC1=CC=C2[C@H]3Cc4ccc(OC)c5c4[C@@]2(CCN3C)[C@H]1O5.Cl | 10.3 |
| CC1CCCCC1NC(=O)CCCCCn1c(=S)[nH]c2ccccc2c1=O (centres unmarked) | 7.63 |
| Cc1ccccc1Nc1nc(N)nc(-c2oc3ccccc3c2C)n1 | 4.69 |
| CCOC(=O)C1C(=O)Nc2nc(C)nn2C1c1ccccc1 (centres unmarked) | 14.4 |
| CN(C)CCOc1nc(-c2ccccc2)nc2c1oc1ccccc12 | -44.7 |
| COCCNc1cc(C)nc2ccccc12.Cl | -10.8 |
| Cc1sc2ncnc(N3CCN(S(=O)(=O)c4ccc(F)cc4)CC3)c2c1C | -50.9 |
| CN1CCN(S(=O)(=O)c2ccc3c(c2)OCCO3)CC1 | 12.1 |
| O=C(CN(Cc1ccc(Cl)cc1)C(=O)c1csnn1)NCc1ccccc1 | -56.7 |
| COc1ccc(-c2[nH]ncc2CN2CCN(C(=O)c3cccs3)CC2)c(F)c1 | -21.5 |
| CCC(c1nnnn1CCOC)N1CCN(Cc2ccccc2OC)CC1.Cl (centres unmarked) | -6.05 |
| NS(=O)(=O)c1ccc(N2C(=O)C(=O)/C(=C(/O)c3ccccc3)C2c2ccc(Cl)cc2)cc1 (centres unmarked) | 18.1 |
| Cc1ccn2c(=O)c(NC(=O)c3ccc(Br)o3)c(C)nc2c1 | 8.18 |
| Cn1c(=O)c2c(nc(N3CCOCC3)n2C)n(C)c1=O | -4.44 |
| CCCCN1C(=O)C(=O)N(CC(=O)N2N=C3/C(=C/c4ccco4)CCCC3C2c2ccco2)C1=O (centres unmarked) | -75 |
| CCc1nnc(NC(=O)CSc2nnc(-c3ccoc3C)n2-c2ccccc2)s1 | -3.54 |
| COc1ccc2cc(S(=O)(=O)Nc3ccccn3)ccc2c1 | 9.87 |
| O=C(CN1C(=O)CSc2ncccc21)Nc1cccc(Cl)c1 | -25.4 |
| Cc1ccc(S(=O)(=O)c2cn(Cc3ccc(F)cc3)c3cc4c(cc3c2=O)OCO4)cc1 | -55 |

| Compound | hERG current change (%, negative = inhibition) at 10uM [%] |
| --- | --- |
| COc1cc(CNC(C)C)ccc1OCC(=O)Nc1cccc2ccccc12 | -27.2 |
| COc1ccc(OC)c2[nH]c(C(=O)N3CCC(C(=O)O)CC3)cc12 | 24.6 |
| Cn1c(CCN2CCCCC2)nc2cc(NC(=O)COc3ccccc3)ccc21 | -78 |
| CCN(CC)c1ccc(S(=O)(=O)N2CCOCC2)cc1NC(=O)CSC(=S)N1CCCC1 | -32.2 |
| O=C(NCc1ccccc1)C1CCCN(S(=O)(=O)c2ccc(-n3cnnn3)cc2)C1 (centres unmarked) | 2.94 |
| O=C(Nc1cccc(-c2nc3ncccc3o2)c1)c1ccccc1 | -9.36 |
| NC(=O)c1ccc(N=Cc2ccc([N+](=O)[O-])s2)cc1 | 8.6 |
| C/C(=N\NC(=S)NC(C)C)c1ccc2c(c1)OCCO2 | -63.6 |
| COc1ccc(CCNC(=O)CSc2nc(=O)n3cccc(C)c3n2)cc1OC | 15.8 |
| COc1cc(Cl)c(C)cc1NC(=O)CN1CCCCCC1 | -0.067 |
| COc1ccc(CNCC(O)(c2ccccc2)c2ccccc2)cc1 | -64 |
| COc1ccc(OC)c(CNc2ncc(-c3cccc([N+](=O)[O-])c3)n2C)c1.O=C(O)C(=O)O | -54.8 |
| CCOC(=O)c1ccc(NC(=O)NS(=O)(=O)c2ccc(C)cc2)cc1 | 10.9 |
| COc1ccc(CCN2CNc3c(c(=O)n(C)c(=O)n3C)C2)cc1 | -17.5 |
| CCOC(=O)N1CCN(S(=O)(=O)c2ccc(OC)cc2)CC1 | -4.57 |
| COc1cc2ccccc2cc1C(=O)Nc1ccncc1 | -24.8 |
| Cc1ccc(S(=O)(=O)CCC(=O)OCC(=O)N2c3ccccc3NC(=O)C2(C)C)cc1 | 14 |
| Cc1ccc(S(=O)(=O)NCCC(=O)NCc2ccccn2)cc1 | 11.1 |
| CC(=O)Nc1ccc(C(=O)NCCc2ccccc2)cc1 | 12.9 |
| O=S(=O)(Cc1cccc(F)c1)c1c[nH]c2ccccc12 | 8.65 |
| COCCN(C(=O)Cc1cccs1)C(C(=O)NC1CCCC1)c1cc(OC)c(OC)c(OC)c1 (centres unmarked) | 8.79 |
| CC1CCCN(Cc2nc3c(c(=O)n(C)c(=O)n3C)n2CC(=O)c2ccccc2)C1 (centres unmarked) | -8.71 |
| O=S1(=O)NC(=NCc2ccco2)c2ccccc21 | 2.66 |

| Compound | hERG current change (%, negative = inhibition) at 10uM [%] |
| --- | --- |
| CCOC(=O)C1CCN(c2cc(C)nc3ccc(OC)cc23)CC1 | -73.8 |
| CCOC(=O)c1c(NC(=O)C(C)N2CCN(S(=O)(=O)c3cccs3)CC2)sc2c1CCC(C)C2 (centres unmarked) | 6.72 |
| O=C(O)C(=O)O.O=C(c1ccco1)N1CCN(Cc2cccc([N+](=O)[O-])c2)CC1 | -20.3 |
| O=C(CSc1ncccc1C(=O)O)c1ccccc1 | 6.47 |
| O=C(c1ccc2c(=O)n(C3CCCC3)c(=S)[nH]c2c1)N1CCN(C2CCCCC2)CC1 | 6.5 |
| CN1C(=O)c2ccccc2Sc2ccc(NC(=O)NC3CC3)cc21 | -11 |
| O=C(CCN1C(=O)c2ccccc2C1=O)N1CCCCCC1 | 0.431 |
| COCCNC(=O)c1ccc(CSCc2cccc(Cl)c2)o1 | -7.69 |
| CCCn1nnc(NC(=O)COc2ccc(C3CCCCC3)cc2)n1 | -31.1 |
| O=C(CNS(=O)(=O)c1ccccc1)OCC(=O)c1ccc([N+](=O)[O-])cc1 | -3.22 |
| COc1ccc(C(c2c(NC(=O)c3ccco3)sc(C)c2C)N2CCOCC2)cc1OC (centres unmarked) | -15 |
| CCOC(=O)C1(Cc2ccccc2C(F)(F)F)CCN(C2CCC2)CC1 | -36.6 |
| OC(COc1ccc(Br)cc1)CN1CCN(c2ccccc2)CC1 (centres unmarked) | -21.2 |
| CCn1c(SCC(=O)Nc2nonc2C)nnc1-c1ccoc1C | -1.18 |
| Cc1oc(-c2ccc(Cl)cc2)nc1CN1CCC(C(=O)NCCCN2CCOCC2)CC1 | -26.5 |
| COc1cc(/C=N/NC(=O)c2cccc(NC(=O)c3ccccc3Cl)c2)ccc1O | -55.6 |
| CCOc1ccc(N2Cc3ccccc3C2)cc1 | -2.48 |
| Cc1ccc2nc(SCc3ccc([N+](=O)[O-])cc3)[nH]c2c1 | -65.1 |
| COc1ccc(C(=O)NC(=S)Nc2ccccc2F)cc1 | 9.53 |
| O=C(OCc1cccc([N+](=O)[O-])c1)c1cc2ccccc2oc1=O | 20.7 |
| CCCNc1nc2c(c(=O)[nH]c(=O)n2C)n1CCc1ccccc1 | 4.04 |
| CCC(C)c1ccccc1OCCCN(C)Cc1ccccc1 (centres unmarked) | -27 |
| FC(F)Oc1ccc(NC(=S)NCC2COc3ccccc3O2)cc1 (centres unmarked) | -5.83 |

| Compound | hERG current change (%, negative = inhibition) at 10uM [%] |
| --- | --- |
| COc1cc(NC2=Nc3cccc4cccc2c34)cc(OC)c1OC | 1.72 |
| Cc1ccc(CNC(=O)C2CCN(S(=O)(=O)N3CCCC3)CC2)cc1 | 0.472 |
| COCC(C)n1c(C)cc(C(=O)CN2C(=O)NC3(CCCCC3C)C2=O)c1C (centres unmarked) | -8.29 |
| CS(=O)(=O)N1CCc2ccc(NC(=O)C3CCCO3)cc2C1 (centres unmarked) | 18.8 |
| O=C(OCC(=O)N1CCc2ccccc2C1)c1ccc(OC(F)F)cc1 | -80.2 |
| CCN1CCN(C(CNS(=O)(=O)c2ccc(Br)cc2)c2cccnc2)CC1 (centres unmarked) | -65.8 |
| COC(=O)C1=C(C(=O)c2ccc(C)cc2)C(c2ccc(OC)c(OC)c2)n2nnnc2N1 (centres unmarked) | 3.59 |
| O=C(COC(=O)c1ccccc1C(=O)N1CCN(c2ccc(F)cc2)CC1)NCc1ccccc1 | -73.6 |
| Cc1cccc(N=C2NC(=O)/C(=C/c3cccs3)S2)c1 | 11.9 |
| COC(=O)c1ccc(/C=N/NS(=O)(=O)c2cc(C)ccc2C)cc1 | -0.827 |
| Cc1ccc2nc(NC(=O)Cn3nc(C)c([N+](=O)[O-])c3C)sc2c1 | -23.5 |
| COCCCN=Cc1c(-c2ccccc2)[nH]n(-c2nc3ccccc3s2)c1=O | -75.1 |
| O=c1oc2cccnc2n1CCS(=O)(=O)c1ccc(F)cc1 | 9.29 |
| O=C(CN1C(=O)/C(=C/c2c(F)cccc2Cl)Oc2ccccc21)NCc1ccco1 | 10.9 |
| CCC(C)c1ccc(NC(=O)COc2c(F)c(F)c(C(F)(F)F)c(F)c2F)cc1 (centres unmarked) | -57.4 |
| Cc1ccc(CSc2[nH]c(=O)ncc2C)cc1 | 10.7 |
| CCN(c1ccccc1)S(=O)(=O)c1ccc(N2CCN(c3ccccc3O)CC2)nc1 | -0.538 |
| O=c1[nH]c(CN2CCNCC2)nc2ccccc12 | -23.4 |
| CC(=O)Nc1ccc(S(=O)(=O)N2CCCC(C(=O)O)C2)cc1 (centres unmarked) | -3.16 |
| O=C(NCCS(=O)(=O)N1CCN(c2ccccc2F)CC1)c1cc(=O)c2ccccc2o1 | 15 |
